Experiment [1] deals with human RAR-related Orphan Receptor beta (RORb), RORB (gene 6096) (UniProt Q92753). Nature of the experiment: ATG_RORb_TRANS: Attagene TRANS-FACTORIAL HepG2 Assay for human RAR-related Orphan Receptor beta (RORb) (AID 2283010; active = hit-call score of the fitted dose curve at least 0.9, where 1 is the maximum). The essentials:
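In this TRANS-format test, human HepG2 cells express chimeric NR-Gal4 fusion proteins driving GAL4-UAS reporters. After 24 h dosing, reporter transcripts are measured by fluorescent RT-PCR/capillary electrophoresis, with DMSO as negative control.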

Experiment [2] has as its target Retinoic acid receptor RXR-alpha (Homo sapiens) (UniProt P19793). Nature of the experiment: ATG_RXRa_TRANS: Attagene TRANS-FACTORIAL HepG2 Assay for human Retinoid X Receptor alpha (RXRa) (AID 2283012; active = hit-call score of the fitted dose curve at least 0.9, where 1 is the maximum). The essentials: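 Cells (HepG2) carried transiently transfected GAL4-responsive reporter units. Following a 24 h chemical incubation, reporter mRNA induction was read via RT-PCR fragment analysis; DMSO served as negative control and baseline.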

Read-out in experiment [3]: E-selectin (Homo sapiens) (UniProt P16581)
Nature of the experiment: BSK_3C_Eselectin: BioMAP Diversity Plus: 3C Assay for Eselectin Biomarker Activity (AID 2283015).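 As to outcome: cell surface E-selectin protein quantified by ELISA 24 h after dosing.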 Conditions: primary human endothelial cells (HUVEC); actives raise or lower the signal. In outline: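 ELISA read-out of E-selectin on endothelial monolayers after 24 h chemical treatment. Human umbilical vein primary cells served as the system, with DMSO defining baseline activity for bidirectional fitting.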

Read-out in experiment [4]: Interleukin-1 alpha (IL1a), IL1A (gene 3552)
Nature of the experiment: BSK_BE3C_IL1a: BioMAP Diversity Plus: BE3C Assay for Interleukin-1 alpha (IL1a) Biomarker Activity (AID 2283016). Conditions: primary human bronchial epithelial cells; actives raise or lower the signal. The essentials:
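Cultures of primary human bronchial epithelial cells receive test chemical. After 24 h, IL-1a is quantified by ELISA, while parallel wells are fixed in TCA and SRB-stained for total protein. Changes in either direction are fitted relative to DMSO.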

Read-out in experiment [5]: Monocyte Chemoattractant Protein-1 (MCP1), CCL2 (gene 6347)
Kind of experiment: BSK_4H_MCP1: BioMAP Diversity Plus: 4H Assay for Monocyte Chemoattractant Protein-1 (MCP1) Biomarker Activity (AID 2283018). The conditions noted are these: primary human endothelial cells (HUVEC); actives raise or lower the signal. In outline:
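Readout: MCP-1 ELISA on compound-treated HUVEC, sampled 24 h post-dosing. Baseline and negative control DMSO; bidirectional fit. Overt toxicity checked alongside by sulforhodamine B protein staining at time of biomarker measurement.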

Read-out in experiment [6]: Human Leukocyte Antigen - DR isotype (HLADR), HLA-DRA (gene 3122)
Nature of the experiment: BSK_3C_HLADR: BioMAP Diversity Plus: 3C Assay for Human Leukocyte Antigen - DR isotype (HLADR) Biomarker Activity (AID 2283019). Conditions: primary human endothelial cells (HUVEC); actives raise or lower the signal. The essentials: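 ELISA readout of surface HLA-DR on human umbilical vein endothelium, taken 24 h after chemical treatment. Gain- and loss-of-signal were both fitted relative to DMSO.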

Read-out in experiment [7]: Interleukin-8 (IL8), CXCL8 (gene 3576)
Kind of experiment: BSK_3C_IL8: BioMAP Diversity Plus: 3C Assay for Interleukin-8 (IL8) Biomarker Activity (AID 2283020). The conditions noted are these: primary human endothelial cells (HUVEC); actives raise or lower the signal. The essentials: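 Human vascular endothelial cells (umbilical vein) in the 3C system; IL-8 level detected by ELISA at 24 h post-dose, with DMSO as baseline.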

Read-out in experiment [8]: Monokine induced gamma interferon (MIG), CXCL9 (gene 4283)
Nature of the experiment: BSK_3C_MIG: BioMAP Diversity Plus: 3C Assay for Monokine induced gamma interferon (MIG) Biomarker Activity (AID 2283021).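 As to AC50: MIG protein level measured by immunoassay in the treated endothelial cultures.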 The conditions noted are these: primary human endothelial cells (HUVEC); actives raise or lower the signal. In outline:
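After 24 h of treatment, human umbilical vein endothelial cultures (3C system) had their MIG biomarker level determined by ELISA, with DMSO serving as negative control.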

A short description of experiment [9]: BSK_3C_SRB: Viability Assessment in the BioMAP Diversity Plus: 3C Assay (AID 2283023).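 Also: fitted both ways against DMSO so a hit may be signal rise or drop.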 The conditions noted are these: primary human endothelial cells (HUVEC). The essentials:
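Absorbance at 560 nm of sulforhodamine B-stained (0.1%) total protein served as a cytotoxicity readout in human umbilical vein endothelial cells, 24 h after chemical treatment. Signal was fitted bidirectionally relative to DMSO.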

Read-out in experiment [10]: Matrix Metallopeptidase 1 (MMP1), MMP1 (gene 4312)
Nature of the experiment: BSK_BE3C_MMP1: BioMAP Diversity Plus: BE3C Assay for Matrix Metallopeptidase 1 (MMP1) Biomarker Activity (AID 2283024). The conditions noted are these: primary human bronchial epithelial cells; actives raise or lower the signal. In outline: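 Dose cells, wait 24 h, run MMP1 ELISA; cells are human bronchial epithelial primaries. Both increases and decreases relative to DMSO counted.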

The nature of experiment [11]: BSK_3C_Vis: BioMAP Diversity Plus: 3C Assay for Morphology Visualization (AID 2283025).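 Also: fitted both ways so gain or loss versus DMSO counts.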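 As to AC50: light microscopy image of cell morphology used as background control.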 Conditions: primary human endothelial cells (HUVEC). The essentials: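 Endothelial cells from human umbilical vein were treated with test chemicals for 24 h and inspected by light microscopy for changes in cell conformation.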
Experiment [12] in a line: BSK_4H_SRB: Viability Assessment in the BioMAP Diversity Plus: 4H Assay (AID 2283027).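 Also: cells exposed to compound for 24 h before staining.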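 As to AC50: curves fitted both ways versus DMSO so AC50 may be loss or gain.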 Conditions: primary human endothelial cells (HUVEC). In outline: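 Human umbilical vein endothelial cells, 24 h after chemical dosing; total protein measured by 0.1% sulforhodamine B staining after 10% TCA fixation, read at 560 nm. Bidirectional fitting against DMSO.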
Experiment [13] can be described thus: BSK_BE3C_SRB: Viability Assessment in the BioMAP Diversity Plus: BE3C Assay (AID 2283028).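 As to AC50: fitted both ways so AC50 may mark signal gain or loss versus DMSO.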 Conditions: primary human bronchial epithelial cells. The essentials:
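Cells (human bronchial epithelial, primary) are treated with chemicals, and after 24 h the parallel cultures are fixed in 10% TCA. These are then stained with 0.1% SRB and read at 560 nm. Gain or loss of signal is fitted relative to DMSO.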

Read-out in experiment [14]: Thrombomodulin, THBD (gene 7056)
Nature of the experiment: BSK_3C_Thrombomodulin: BioMAP Diversity Plus: 3C Assay for Thrombomodulin Biomarker Activity (AID 2283029). Conditions: primary human endothelial cells (HUVEC); actives raise or lower the signal. In outline: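 Thrombomodulin ELISA, human primary HUVEC, 24 h post-dose; data fitted in both directions relative to DMSO.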

Experiment [15] concerns the target human Retinoid X Receptor beta (RXRb), RXRB (gene 6257) (UniProt P28702). Kind of experiment: ATG_RXRb_TRANS: Attagene TRANS-FACTORIAL HepG2 Assay for human Retinoid X Receptor beta (RXRb) (AID 2283013; active = hit-call score of the fitted dose curve at least 0.9, where 1 is the maximum). The essentials: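 Multiplexed TRANS reporter assay in HepG2; 24 h dosing; reporter mRNA by RT-PCR/CE fluorescence; gain-of-signal relative to DMSO.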
In experiment [16] the target is human Thyroid Receptor alpha (THRa1), THRA (gene 7067) (UniProt P10827). Nature of the experiment: ATG_THRa1_TRANS: Attagene TRANS-FACTORIAL HepG2 Assay for human Thyroid Receptor alpha (THRa1) (AID 2283014; active = hit-call score of the fitted dose curve at least 0.9, where 1 is the maximum). In outline: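 Reporter transcript induction, read by capillary electrophoresis of 6-FAM-labelled RT-PCR products, reflects activity of a transfected THRa1-Gal4 fusion in HepG2 liver cells. Cells were dosed for 24 h; activity was fitted in the positive direction against DMSO.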

Read-out in experiment [17]: Monocyte Chemoattractant Protein-1 (MCP1), CCL2 (gene 6347)
Nature of the experiment: BSK_3C_MCP1: BioMAP Diversity Plus: 3C Assay for Monocyte Chemoattractant Protein-1 (MCP1) Biomarker Activity (AID 2283017). Conditions: primary human endothelial cells (HUVEC); actives raise or lower the signal. The essentials:
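ELISA read-out of MCP-1 from human umbilical vein endothelial cell cultures harvested 24 h post-dosing. Gain or loss of signal was fitted relative to DMSO.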

The target of experiment [18] is human Vitamin D Receptor (VDR), VDR (gene 7421) (UniProt P11473). Nature of the experiment: ATG_VDR_TRANS: Attagene TRANS-FACTORIAL HepG2 Assay for human Vitamin D Receptor (VDR) (AID 2283022; active = hit-call score of the fitted dose curve at least 0.9, where 1 is the maximum). In outline: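 Steps: transfect HepG2 with GAL4-UAS-driven reporter constructs; dose compounds 24 h; isolate RNA, reverse-transcribe, PCR-amplify with 6-FAM-labelled primer extension and HpaI digestion; quantify fragments by capillary electrophoresis relative to DMSO.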

Read-out in experiment [19]: Pselectin, SELP (gene 6403)
Kind of experiment: BSK_4H_Pselectin: BioMAP Diversity Plus: 4H Assay for Pselectin Biomarker Activity (AID 2283026). The conditions noted are these: primary human endothelial cells (HUVEC); actives raise or lower the signal. The essentials:
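Human vascular endothelium from umbilical vein; P-selectin measured by ELISA at 24 h post-dose, with cytotoxicity checked by sulforhodamine B total-protein staining in parallel cultures (0.1% SRB after 10% TCA fixation, read at 560 nm).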

The target in experiment [20] is human RAR-related Orphan Receptor gamma (RORg), RORC (gene 6097) (UniProt P51449). Nature of the experiment: ATG_RORg_TRANS: Attagene TRANS-FACTORIAL HepG2 Assay for human RAR-related Orphan Receptor gamma (RORg) (AID 2283011; active = hit-call score of the fitted dose curve at least 0.9, where 1 is the maximum). In outline:
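First, HepG2 liver cells were transfected with GAL4-UAS-driven reporter constructs and the RORg-Gal4 fusion. Next, they were treated with chemical for 24 h. Finally, reporter mRNA was quantified by RT-PCR and capillary electrophoresis, with upward activity fitted against DMSO.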

Each structure is given as a SMILES string. Inconclusive results are not listed. The source made the active and inactive calls. The calls were made as follows, unless noted: active = hit-call score of the fitted dose curve at least 0.9, where 1 is the maximum; inactive = score below 0.9.

Experimental findings from PubChem BioAssay (EPA / NIEHS) are described below.

Sequence of E-selectin (Homo sapiens) (P16581 whole entry, looked up): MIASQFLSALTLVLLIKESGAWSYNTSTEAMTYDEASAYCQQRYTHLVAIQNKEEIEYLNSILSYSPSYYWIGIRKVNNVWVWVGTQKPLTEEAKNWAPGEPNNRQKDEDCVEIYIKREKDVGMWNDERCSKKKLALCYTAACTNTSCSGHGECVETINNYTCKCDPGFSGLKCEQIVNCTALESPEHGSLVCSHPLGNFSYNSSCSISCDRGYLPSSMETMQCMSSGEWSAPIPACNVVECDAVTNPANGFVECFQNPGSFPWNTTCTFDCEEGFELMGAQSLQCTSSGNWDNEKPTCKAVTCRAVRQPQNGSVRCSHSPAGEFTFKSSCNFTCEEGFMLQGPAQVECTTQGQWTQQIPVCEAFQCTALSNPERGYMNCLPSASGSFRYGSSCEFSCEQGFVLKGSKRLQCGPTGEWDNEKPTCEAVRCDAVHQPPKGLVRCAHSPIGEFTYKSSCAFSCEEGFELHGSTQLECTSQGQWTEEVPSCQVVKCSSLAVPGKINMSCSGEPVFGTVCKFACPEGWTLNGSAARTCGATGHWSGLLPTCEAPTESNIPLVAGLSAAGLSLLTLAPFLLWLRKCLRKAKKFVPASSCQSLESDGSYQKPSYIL
Sequence of human Retinoid X Receptor beta (RXRb), RXRB (gene 6257) (P28702 whole entry, looked up): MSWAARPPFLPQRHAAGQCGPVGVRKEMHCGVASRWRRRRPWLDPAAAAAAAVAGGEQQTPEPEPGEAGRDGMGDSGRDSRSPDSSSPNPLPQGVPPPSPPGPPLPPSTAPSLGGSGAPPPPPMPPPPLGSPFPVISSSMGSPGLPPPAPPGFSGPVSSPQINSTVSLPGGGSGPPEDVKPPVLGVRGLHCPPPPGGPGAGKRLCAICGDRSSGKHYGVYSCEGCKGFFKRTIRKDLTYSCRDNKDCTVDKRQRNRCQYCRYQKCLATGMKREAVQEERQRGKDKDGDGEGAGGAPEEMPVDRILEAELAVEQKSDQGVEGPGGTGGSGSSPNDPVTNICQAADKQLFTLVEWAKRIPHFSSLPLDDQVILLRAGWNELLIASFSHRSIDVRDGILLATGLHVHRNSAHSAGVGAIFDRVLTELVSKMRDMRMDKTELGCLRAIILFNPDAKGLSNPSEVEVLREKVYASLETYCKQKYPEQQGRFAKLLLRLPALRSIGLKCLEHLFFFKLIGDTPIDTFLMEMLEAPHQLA
Sequence of Retinoic acid receptor RXR-alpha (Homo sapiens) (P19793 whole entry, looked up, the tested form may be a part): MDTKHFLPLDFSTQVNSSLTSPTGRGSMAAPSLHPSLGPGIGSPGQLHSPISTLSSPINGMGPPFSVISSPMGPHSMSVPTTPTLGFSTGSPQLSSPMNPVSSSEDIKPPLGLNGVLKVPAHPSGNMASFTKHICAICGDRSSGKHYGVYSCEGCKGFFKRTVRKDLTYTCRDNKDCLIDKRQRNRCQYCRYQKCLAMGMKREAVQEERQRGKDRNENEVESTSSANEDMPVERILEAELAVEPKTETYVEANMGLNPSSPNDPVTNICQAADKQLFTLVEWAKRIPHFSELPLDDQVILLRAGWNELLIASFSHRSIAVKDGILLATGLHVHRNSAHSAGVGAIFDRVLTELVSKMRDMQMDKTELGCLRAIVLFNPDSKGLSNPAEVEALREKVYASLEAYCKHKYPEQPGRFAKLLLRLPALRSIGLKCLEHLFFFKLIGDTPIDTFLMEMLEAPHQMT
Sequence of human RAR-related Orphan Receptor beta (RORb), RORB (gene 6096) (Q92753 whole entry, looked up, the tested form may be a part): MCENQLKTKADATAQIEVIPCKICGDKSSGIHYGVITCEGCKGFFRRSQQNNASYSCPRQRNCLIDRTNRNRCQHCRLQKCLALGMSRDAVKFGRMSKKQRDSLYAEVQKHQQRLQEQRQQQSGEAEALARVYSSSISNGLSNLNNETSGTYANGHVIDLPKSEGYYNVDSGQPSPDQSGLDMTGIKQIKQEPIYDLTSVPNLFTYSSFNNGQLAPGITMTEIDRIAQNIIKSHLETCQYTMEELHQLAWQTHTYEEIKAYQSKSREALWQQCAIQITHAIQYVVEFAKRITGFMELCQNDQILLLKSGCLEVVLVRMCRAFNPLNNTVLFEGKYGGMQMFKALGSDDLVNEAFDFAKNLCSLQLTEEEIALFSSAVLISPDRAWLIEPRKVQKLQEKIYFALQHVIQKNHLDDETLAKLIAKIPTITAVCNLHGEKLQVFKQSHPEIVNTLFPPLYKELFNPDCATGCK
Sequence of human Thyroid Receptor alpha (THRa1), THRA (gene 7067) (P10827 whole entry, looked up, the tested form may be a part): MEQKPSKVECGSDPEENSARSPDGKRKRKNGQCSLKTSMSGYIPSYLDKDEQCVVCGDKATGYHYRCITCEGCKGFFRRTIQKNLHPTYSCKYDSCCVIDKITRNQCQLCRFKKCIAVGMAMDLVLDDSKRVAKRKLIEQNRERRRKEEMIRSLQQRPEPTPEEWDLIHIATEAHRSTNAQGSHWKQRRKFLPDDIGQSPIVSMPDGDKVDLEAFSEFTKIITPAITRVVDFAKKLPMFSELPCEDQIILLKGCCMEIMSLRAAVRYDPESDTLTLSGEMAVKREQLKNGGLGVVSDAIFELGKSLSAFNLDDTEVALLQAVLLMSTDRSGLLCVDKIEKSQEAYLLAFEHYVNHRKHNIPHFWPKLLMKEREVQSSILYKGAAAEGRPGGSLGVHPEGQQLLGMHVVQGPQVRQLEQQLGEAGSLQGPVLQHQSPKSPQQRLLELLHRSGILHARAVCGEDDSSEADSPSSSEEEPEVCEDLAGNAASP
Sequence of human Vitamin D Receptor (VDR), VDR (gene 7421) (P11473 whole entry, looked up, the tested form may be a part): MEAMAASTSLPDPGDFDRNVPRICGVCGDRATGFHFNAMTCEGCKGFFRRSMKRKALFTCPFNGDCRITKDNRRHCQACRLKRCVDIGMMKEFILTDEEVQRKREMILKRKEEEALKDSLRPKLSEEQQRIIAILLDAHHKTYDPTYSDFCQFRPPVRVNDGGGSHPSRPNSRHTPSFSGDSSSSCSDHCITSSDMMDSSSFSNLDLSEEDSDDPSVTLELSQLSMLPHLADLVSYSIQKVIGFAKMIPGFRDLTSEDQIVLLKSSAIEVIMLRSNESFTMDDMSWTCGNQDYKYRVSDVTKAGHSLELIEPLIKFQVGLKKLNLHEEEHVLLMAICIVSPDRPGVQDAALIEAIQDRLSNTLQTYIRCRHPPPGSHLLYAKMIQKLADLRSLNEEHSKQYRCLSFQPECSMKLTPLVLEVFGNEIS
Sequence of human RAR-related Orphan Receptor gamma (RORg), RORC (gene 6097) (P51449 whole entry, looked up, the tested form may be a part): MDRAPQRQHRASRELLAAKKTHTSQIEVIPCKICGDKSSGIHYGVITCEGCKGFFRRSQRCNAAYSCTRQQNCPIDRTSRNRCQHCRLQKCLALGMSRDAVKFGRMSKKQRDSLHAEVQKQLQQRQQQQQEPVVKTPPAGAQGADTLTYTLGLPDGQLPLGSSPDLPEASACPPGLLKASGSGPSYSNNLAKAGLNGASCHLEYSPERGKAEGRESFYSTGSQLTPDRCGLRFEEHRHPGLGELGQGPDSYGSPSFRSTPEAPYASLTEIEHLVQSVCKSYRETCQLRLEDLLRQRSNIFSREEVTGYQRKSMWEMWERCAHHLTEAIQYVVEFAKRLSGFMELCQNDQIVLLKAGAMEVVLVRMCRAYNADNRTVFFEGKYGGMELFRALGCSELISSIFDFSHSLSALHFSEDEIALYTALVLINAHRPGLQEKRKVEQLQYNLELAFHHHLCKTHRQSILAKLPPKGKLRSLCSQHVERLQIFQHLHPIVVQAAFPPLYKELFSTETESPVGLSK

For `O=c1ssc(Cl)c1Cl`, the outcome in [1], in experiment [2] and in experiment [14] was inactive. In addition, the half-maximal activity concentration (AC50) in experiment [3] is 6.13 µM (active); in experiment [4] it was 12.2 µM (active); in experiment [5], 3.92 µM (active); in experiment [6], 3.59 µM (active); in experiment [7], 7.48 µM (active); in experiment [8] it was 14.8 µM (active). The concentration at half-maximal activity (AC50) is 5.07 µM (active) in experiment [9]; 9.81 µM (active) in experiment [10]; 4.24 µM (active) in experiment [11]; 5.42 µM (active) in experiment [12]; 5.34 µM (active) in experiment [13].
With `N#C/C=C/c1ccccc1`, the compound was classed as inactive in experiment [1], in [15] and in experiment [16].
For `Cc1cccc(N)c1`, the result in [1], in experiment [3], in experiment [4], in experiment [17], in experiment [5] and in experiment [6] was inactive. Moreover, the result in experiment [7], in experiment [8], in experiment [18], in experiment [9], in experiment [10] and in [11] was inactive. Also, the result in [19], in experiment [12], in experiment [13] and in experiment [14] was inactive.
Consider `CC(O)C(F)(F)C(F)(F)F` (stereo unspecified), for which the outcome in experiment [1], in experiment [2], in experiment [15], in experiment [3], in experiment [4] and in [5] was inactive. Besides, the result in experiment [6], in experiment [7], in experiment [8], in [18], in experiment [9] and in experiment [10] was inactive. The outcome in [12], in [13] and in experiment [14] was inactive.
On to `CC(C)CBr`, for which, in experiment [1], the compound was classed as inactive.
For the compound `Cc1ccc(C(=O)Cl)cc1`, the compound was classed as inactive in experiment [1], in experiment [20] and in [2].
Turning to `Nc1ccc2ccccc2c1`, the outcome in [1], in experiment [2], in experiment [16], in [3], in experiment [4] and in experiment [17] was inactive. The outcome in experiment [5], in [6], in experiment [7], in experiment [8], in experiment [9] and in experiment [11] was inactive. For the same compound, the result in experiment [12], in experiment [13] and in experiment [14] was inactive. Moreover, the AC50 in experiment [10] was 2.92 µM (active).
On to `CCOC(=O)c1ccccc1N`, for which the outcome in experiment [1] and in experiment [18] was inactive.
In the case of `O=[N+]([O-])c1ccc(Cl)c(Cl)c1`, the result in experiment [1], in experiment [2], in experiment [15], in experiment [16], in [3] and in [4] was inactive. Moreover, the result in [5], in [6], in [7], in experiment [8], in [9] and in experiment [10] was inactive. Moreover, the outcome in [11], in experiment [12], in experiment [13] and in [14] was inactive.
Take `O=C(O)CF`: the outcome in experiment [1], in experiment [2], in [15] and in experiment [18] was inactive.
As for `O=C(O)C1C(C(=O)O)C2(Cl)C(Cl)=C(Cl)C1(Cl)C2(Cl)Cl` (stereo unspecified), the call in experiment [1], in [3], in [4], in experiment [17], in experiment [5] and in [6] was inactive. Besides, the result in [7], in [8], in experiment [9], in experiment [10], in [11] and in [12] was inactive. In addition, the outcome in experiment [13] and in [14] was inactive.
For the compound `Cn1[nH]nnc1=S`, the result in [1] and in [2] was inactive.
